Rows were chosen to be rich in hits. Some 3.2% of all compounds tested hit in one or more screens of this group.
bovine MsrA act = activates bovine MsrA enzyme | purified bovine MsrA, absorbance read-out | 360,000 tested, 0.3% active | AID 602163 | activation, % at 10.6 µM; in the data active = activation above about 7.5%
Pemphigus Ab inh = inhibitors of pemphigus antibody binding to human desmoglein-3; P32926; DSG3-coupled beads, scFv-anti-DSG3-GFP binding, flow cytometry; stronger effect = lower value; binding (percent of control), % at 10 µM; 310,000 tested, 0.48% active;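 active = binding more than 3 SD below its plate's average and above zero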;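 also: hits lower antibody fragment binding to DSG3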
Target sequence (P32926 whole entry, looked up, the tested form may be a part): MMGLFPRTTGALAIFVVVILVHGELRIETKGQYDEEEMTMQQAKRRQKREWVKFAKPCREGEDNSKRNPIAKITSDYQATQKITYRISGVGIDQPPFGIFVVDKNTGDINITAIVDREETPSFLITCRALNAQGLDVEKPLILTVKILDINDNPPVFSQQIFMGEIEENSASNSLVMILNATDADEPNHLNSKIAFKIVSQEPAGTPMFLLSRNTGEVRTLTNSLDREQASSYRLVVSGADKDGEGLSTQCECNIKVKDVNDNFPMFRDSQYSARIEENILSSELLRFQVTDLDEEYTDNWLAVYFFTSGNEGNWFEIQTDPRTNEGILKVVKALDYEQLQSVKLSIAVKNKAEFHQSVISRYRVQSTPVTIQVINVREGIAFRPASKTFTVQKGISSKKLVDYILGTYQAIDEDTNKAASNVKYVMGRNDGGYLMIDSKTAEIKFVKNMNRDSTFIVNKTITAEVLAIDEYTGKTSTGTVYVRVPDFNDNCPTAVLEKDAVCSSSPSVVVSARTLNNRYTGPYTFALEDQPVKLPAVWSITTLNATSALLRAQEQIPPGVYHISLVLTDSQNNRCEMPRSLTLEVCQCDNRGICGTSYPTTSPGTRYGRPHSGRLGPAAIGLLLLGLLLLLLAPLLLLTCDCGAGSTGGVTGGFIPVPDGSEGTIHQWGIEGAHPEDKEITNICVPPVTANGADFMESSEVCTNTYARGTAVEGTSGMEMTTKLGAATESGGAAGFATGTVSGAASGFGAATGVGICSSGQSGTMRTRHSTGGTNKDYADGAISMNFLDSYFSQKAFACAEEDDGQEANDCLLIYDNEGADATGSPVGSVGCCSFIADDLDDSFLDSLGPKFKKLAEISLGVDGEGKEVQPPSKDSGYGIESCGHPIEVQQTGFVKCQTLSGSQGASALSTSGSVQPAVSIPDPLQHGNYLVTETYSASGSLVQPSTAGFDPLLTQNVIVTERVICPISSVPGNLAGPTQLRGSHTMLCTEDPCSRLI
NadD block = inhibitors of Staphylococcus aureus NadD; purified NadD enzyme, colorimetric absorbance read-out; inhibition, % at 20 µM; 360,000 tested, 0.78% active; AID 602399; in the data active = inhibition above about 26%
DAGLB inhibitor = blocks human DAGLB lipase activity; HEK293T DAGLB membrane lysate, EnzChek fluorogenic substrate; inhibition, % at 5.17 µM; 340,000 tested, 0.059% active; AID 504411; in the data active = inhibition above about 34%
rCAG RNA binder = molecules binding r(CAG) RNA repeats. r(CAG) RNA repeat, TO-PRO-1 dye displacement fluorescence. inhibition, % at 3 µM. 370,000 tested, 1.3% active. AID 651821;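 active = inhibition above the plate cutoff, the mean of all test compounds on that plate plus 3 SD, cut at about 35% in these data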;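 also: higher means more dye released from RNA so lower well fluorescence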
MsrA inhibitor = inhibitors of bovine MsrA; purified bovine MsrA, absorbance read-out; inhibition, % at 15.5 µM; 360,000 tested, 0.75% active
MsrA inh confirm = confirmation of bovine MsrA inhibitors; shares compounds with MsrA inhibitor; purified bovine MsrA, absorbance read-out; inhibition, % at 15.5 µM; 2,300 tested, 41% active; AID 651822;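 also: coupled to thioredoxin reductase with NADPH and selenocystamine and DMSO as substrate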
rCAG binder conf = r(CAG) RNA repeat binding, confirmation; inhibition, % at 3 µM; AID 652065; TO-PRO-1 dye displacement fluorescence; 4,300 tested, 70% active; shares compounds with rCAG RNA binder;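 active = inhibition above a per-plate cutoff, the mean inhibition of sample wells plus 3 SD, cut at about 35% in these data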;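 also: loss of TO-PRO-1 fluorescence as compound displaces dye from 1x1 AA loop RNA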
DNA CAG counter = disrupts DNA CAG TO-PRO-1 complex, flagging rCAG hits | shares compounds with rCAG RNA binder | d(CAG) DNA oligo TO-PRO-1 dye displacement, fluorescence | inhibition, % at 3 µM | 4,300 tested, 94% active;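 active = inhibition above its plate's cutoff, the mean test-well inhibition plus 3 SD, cut at about 4.8% in these data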;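 also: hits displace the dye from DNA and so lower well fluorescence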
Of the large screens only hits and unclear results are named; the others gave an inactive call (follow-up assays come after a bar, where shown). Rule as the data show it, unless noted: active = inhibition above about 4.5%; inactive = the rest.

O=C(O)c1cccc(Cn2c(Cl)c(/C=N/NC(=O)c3ccccc3)sc2=O)c1	MsrA inhibitor 5.7 | MsrA inh confirm 5.1
O=C(CN1C(=O)S/C(=C\c2cccs2)C1=O)Nc1ccc(C(=O)O)c(O)c1	rCAG RNA binder 67.0, MsrA inhibitor 5.3 | MsrA inh confirm 6.0 | rCAG binder conf 40.0 | DNA CAG counter 10.2
C=CCn1cccc(C(=O)Nc2ccc(C)c(C)c2)c1=O	none
Fc1ccc(/C=C/c2nnc(-c3cccs3)o2)cc1	MsrA inhibitor 5.2 | MsrA inh confirm inactive
CCCCn1nnnc1SCC(=O)c1cc(Cl)ccc1OC	none
COC(=O)c1ccc(N=NN2CCOCC2)cc1	MsrA inhibitor 6.6 | MsrA inh confirm inactive
O=[N+]([O-])c1c(Cl)cc(Cl)cc1Cl	none (no result: bovine MsrA act, Pemphigus Ab inh, NadD block, DAGLB inhibitor)
O=[N+]([O-])c1ccccc1NC(=S)N/N=C/c1ccc(O)c(O)c1	rCAG RNA binder 36.7, MsrA inhibitor 5.9 | MsrA inh confirm 7.3 | rCAG binder conf 43.3 | DNA CAG counter 22.7
COC(=O)[C@]12C[C@H](CC(=O)N3CCN(C(=O)c4ccco4)CC3)C(=O)N(Cc3ccccc3)C1=C[C@H](COCc1ccccc1)O[C@@H]2C	none (no result: bovine MsrA act, Pemphigus Ab inh, NadD block, DAGLB inhibitor, MsrA inhibitor)
CCSc1nc(C(F)(F)F)cc(=O)n1-c1ccccc1	none
COc1ccccc1-c1cccc([C@@H]2C[C@H]3[C@H](CON3C)CN2S(=O)(=O)c2ccccc2C)c1	none
CC(C)(C)NC(=O)NC(=O)C[n+]1ccc(Cc2ccc([N+](=O)[O-])cc2)cc1	MsrA inhibitor 11.5 | MsrA inh confirm inactive
COc1cc(/C=N/N=C2/NC(=O)C(CC(=O)O)S2)ccc1OCc1ccc(Cl)cc1 (stereo unspecified)	rCAG RNA binder 54.4, MsrA inhibitor 5.3 | MsrA inh confirm 6.0 | rCAG binder conf 37.8 | DNA CAG counter 10.2
Cc1ccc(NC(=O)CN2C(=O)N/C(=C/c3ccccc3OCc3cccc(C(=O)O)c3)C2=O)cc1	rCAG RNA binder 75.8, MsrA inhibitor 4.7 | MsrA inh confirm inactive | rCAG binder conf 63.0 | DNA CAG counter 26.8
Cc1ccsc1C(=O)N1CCCC1(C)C(=O)NCC(C)C (stereo unspecified)	none (no result: Pemphigus Ab inh, DAGLB inhibitor)
CC1(C(=O)NCCc2ccccc2)Cc2c(-c3cccc(C(F)(F)F)c3)ccnc2O1 (stereo unspecified)	none (no result: Pemphigus Ab inh, DAGLB inhibitor)
COc1ccc(-n2nnc3c(SC(C(C)=O)C(=O)N(C)C)ncnc32)cc1 (stereo unspecified)	MsrA inhibitor 5.4 | MsrA inh confirm inactive
O=C(CN1C(=O)S/C(=C\c2cccs2)C1=O)Nc1ccc(O)c(C(=O)O)c1	rCAG RNA binder 52.3, MsrA inhibitor 5.3 | MsrA inh confirm 5.8 | rCAG binder conf 37.4 | DNA CAG counter 10.1
Cc1ccc(Cl)cc1NC(=O)C[n+]1ccc(Cc2ccc([N+](=O)[O-])cc2)cc1	MsrA inhibitor 6.6 | MsrA inh confirm inactive
CCCCCc1c(-c2ccc(Br)cc2)ncn1CCc1ccccc1OC	none (no result: Pemphigus Ab inh, DAGLB inhibitor)
O=C1N/C(=N\S(=O)(=O)Cc2ccccc2)S/C1=C/c1cccc([N+](=O)[O-])c1	rCAG RNA binder 81.4, MsrA inhibitor 5.6 | MsrA inh confirm inactive | rCAG binder conf 68.8 | DNA CAG counter 28.4
CCCNC(=O)C1(C)CCN(Cc2ccc(-c3ccccc3)o2)C1 (stereo unspecified)	none (no result: Pemphigus Ab inh, DAGLB inhibitor)
CC(=O)c1ccc(N2CCN(c3ncc(C(F)(F)F)cc3Cl)CC2)cc1	none
COc1ccc(/C=C2\Oc3cc(OCC(=O)N4CCC[C@H]4C(=O)O)ccc3C2=O)c(OC)c1OC	MsrA inhibitor 5.1 | MsrA inh confirm 5.5
Cc1noc(C)c1S(=O)(=O)NC(=O)C1(C)CCN1C(=O)c1ccc(C2CCCCC2)cc1 (stereo unspecified)	none (no result: Pemphigus Ab inh, DAGLB inhibitor)
CCCCNS(=O)(=O)/C=C/c1ccc(OC)cc1CNC(=O)OC(C)(C)C	none (no result: bovine MsrA act, Pemphigus Ab inh, NadD block, DAGLB inhibitor, MsrA inhibitor)
CC(C)N1CCCCC(NC(=O)c2ccc(-c3ccccc3)cc2)C1=O (stereo unspecified)	none (no result: bovine MsrA act, Pemphigus Ab inh, NadD block, DAGLB inhibitor, MsrA inhibitor)
Fc1ccccc1/C=N/Nc1ncnc2nc[nH]c12	MsrA inhibitor 8.9 | MsrA inh confirm inactive
O=C(N/N=C/c1c[nH]c2ccccc12)c1[nH]c2ccc(Br)cc2c1-c1ccccc1	MsrA inhibitor 5.1 | MsrA inh confirm inactive
CC(=O)Nc1ccc(C23CC4CC(CC(C4)C2)C3)cc1	none
Nc1nc(-c2ccc(Br)cc2)cs1	none
COc1ccc(CNC(=O)c2ccc(N3CCOCC3)c([N+](=O)[O-])c2)cc1	none
O=C(O)COc1ccc(/C=N/NC(=O)/C(=C/C=C/c2ccccc2)NC(=O)c2ccccc2)cc1	rCAG RNA binder 53.3, MsrA inhibitor 8.4 | MsrA inh confirm 7.9 | rCAG binder conf 43.0 | DNA CAG counter 17.1
COC(=O)[C@H](CC(C)C)N1Cc2nnn(CC3CCCCC3)c2-c2ccccc2S1(=O)=O	none (no result: bovine MsrA act, Pemphigus Ab inh, NadD block, DAGLB inhibitor, MsrA inhibitor)
COc1cc(NC(=O)CN(c2cc(C)cc(C)c2)S(=O)(=O)c2c(C)[nH]c(=O)[nH]c2=O)cc(OC)c1	none (no result: Pemphigus Ab inh)
Cn1c(=O)c2c(nc(N/N=C/c3cccs3)n2C)n(C)c1=O	MsrA inhibitor 4.9 | MsrA inh confirm 5.7
Cc1cc[n+](-c2[nH]c(=O)sc2/C=N/N=C(\[O-])CCn2c3ccccc3c3ccccc32)cc1	none (no result: DAGLB inhibitor)
CCCCOc1ccc(C(=O)N/C(=C/C=C/c2ccccc2)C(=O)O)cc1	rCAG RNA binder 55.5, MsrA inhibitor 6.8 | MsrA inh confirm inactive | rCAG binder conf 54.5 | DNA CAG counter 18.7
OCCN=Cc1c(O)[nH]c2ccccc12	none
CCOC(=O)N1CCN(C(=O)C[C@H]2C[C@@]3(C(=O)OCC)CCCC4=C3N(CCC4)C2=O)CC1	none (no result: bovine MsrA act, Pemphigus Ab inh, NadD block, DAGLB inhibitor, MsrA inhibitor)
Nc1ccc2nc(-c3ccccc3)sc2c1	MsrA inhibitor 4.7 | MsrA inh confirm inactive
CC(=O)Nc1cccc(OCC(=O)Nc2ccccc2)c1	none
COc1ccc(/C=N/Nc2cn[nH]c(=O)c2Cl)cc1	MsrA inhibitor 5.4 | MsrA inh confirm 5.9
CCOC(=O)/C(C#N)=C1\C=CN(C)C(C)=N1	MsrA inhibitor 6.0 (no result: Pemphigus Ab inh) | MsrA inh confirm inactive
CCCCOCC1CN(CCCC)S(=O)(=O)c2c(Oc3ccc(C(C)C)cc3)cccc2O1 (stereo unspecified)	none (no result: bovine MsrA act, Pemphigus Ab inh, NadD block, DAGLB inhibitor)
CC1(C(=O)NS(=O)(=O)c2ccccc2)CCN1C(=O)Cc1cccc2ccccc12 (stereo unspecified)	none (no result: Pemphigus Ab inh, DAGLB inhibitor)
CCOC(=O)C1=C(O)/C(=C\c2cccs2)N=C1C	none
COc1ccc(N(CC(=O)Nc2cc(C)ccc2C)S(=O)(=O)c2c(C)[nH]c(=O)[nH]c2=O)cc1	none
CCOC1=C2[C@@H](CN(S(=O)(=O)c3ccc(C)cc3)[C@H]2c2ccccc2Cl)[C@H]2C(=O)N(C)C(=O)[C@H]2C1	none (no result: Pemphigus Ab inh, DAGLB inhibitor)
